# The list is not random: actives were taken first. Their share in the collection is about 2.6%.
# TROY NFkB inh: TROY signaling inhibition. inhibition, % at 10 µM. 360,000 compounds, 0.98% hits. Q293 LMP1-TROYcd NF-kB luciferase reporter, 4 h;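 active = compounds whose plate-normalised and pattern-corrected inhibition of the luciferase reporter signal at the single screening dose is 50% or more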
# LGR2 antag: inhibitors of bursicon-induced Drosophila LGR2 receptor cAMP signaling | HEK293 LGR2, CRE-luciferase, bursicon-stimulated, 4 h | inhibition, % at 9.99 µM | 380,000 compounds, 0.35% hits;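 active = drop in luminescence signal, shown as inhibition above about 50% in the replicate tests, limit read from the data, passing the limit was not always enough; inconclusive = probably only some replicates passing the limit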;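 note: agonist challenge used bursicon conditioned medium at about half maximal strength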
# EWS-Fli block: EWS/Fli transcriptional activity inhibition; 350,000 compounds, 0.67% hits; A673 NR0B1-luciferase reporter, viability-normalised; inhibition, % at 12.6 µM;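 active = mean inhibition of at least 50% after viability correction, with every replicate also passing that limit; inconclusive = mean reaches 50% but only one of two replicates passes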;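 note: firefly luciferase signal divided by Alamar Blue viability fluorescence both relative to DMSO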
# LMP1 NFkB inh: reduces LMP1-driven NF-kappaB luciferase signal; inhibition, % at 12.5 µM; 350,000 compounds, 0.69% hits; AID 504558; LMP1-induced NF-kappaB luciferase reporter cells, luminescence; in the data active = inhibition above about 41%; inconclusive = no clear call, values can overlap the other calls;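 note: 0% = neutral control wells and 100% = reference inhibitor control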
# TWEAK-Fn14 inh: TWEAK-Fn14 signaling inhibition. inhibition, % at 10 µM. AID 1159606. 360,000 compounds, 2% hits. TWEAK-stimulated Fn14 reporter cells, luciferase luminescence, 8 h; in the data active = inhibition above about 50%
# * marks the source's active call; other numbers are inactive results; ? = inconclusive; nt = no result given.
SMILES,TROY NFkB inh,LGR2 antag,EWS-Fli block,LMP1 NFkB inh,TWEAK-Fn14 inh
CCCCC(=O)N/N=C/c1ccc(Sc2cccc3cccnc23)o1,-9.2,nt,nt,-3.7,107.2*
Cc1cc(NC(=O)c2ccc3c(c2)OCCO3)ccc1NC(=O)c1cc2ccccc2o1,40.9,?,-52.0,7.4,12.1
CC(C)c1nnc(NC(=O)c2sc3ccccc3c2Cl)s1,-25.5,nt,nt,-21.8,-19.6
Cn1cccc1Cc1nnc(SCC(=O)Nc2nc3ccccc3s2)n1CCc1ccccc1,-12.2,nt,14.2,-10.6,22.6
COc1ccc(NC(=O)C(=O)NCCC2CCCCN2S(=O)(=O)c2cccs2)cc1 (configuration not stated),3.3,1.5,58.3*,-9.4,21.9
O=C(Nc1nc2ccccc2s1)c1c(F)cccc1Cl,-58.0,-56.0,-87.7,-4.2,-11.3
CCc1ccccc1N(C(=O)CNC(=O)c1ccco1)C(C(=O)NC1CCCC1)c1cccnc1 (configuration not stated),-14.2,9.8,-4.6,-0.7,11.7
C[C@@H]1CN([C@H](C)CO)C(=O)c2cc(NS(=O)(=O)c3ccc(F)cc3)ccc2O[C@@H]1CN(C)C(=O)NC1CCCCC1,nt,12.5,-1.6,nt,nt
COc1ccc(C2CC(c3c(O)cc(C)oc3=O)=NCCS2)c(OC)c1 (configuration not stated),-40.4,nt,nt,14.3,-102.1
COc1cccc(S(=O)(=O)Nc2ccc3c(c2)[C@H]2C[C@H](CC(=O)N(C)C)O[C@H](CO)[C@H]2O3)c1,nt,-3.1,2.7,nt,nt
CC1CCN(Cc2c(C(=O)N/N=C/c3cc(Cl)ccc3O)nnn2-c2nonc2N)CC1,15.0,9.2,19.2,34.7,-21.6
Cc1cc(NC(=O)c2cccs2)ncc1NC(=O)C(C)(C)C,51.5*,19.8,-2.1,-4.0,46.7
O=C(c1ccccc1)c1ccc(O)cc1O,-6.4,2.1,-1.1,6.3,2.1
COc1ccc(C(=O)/C(C#N)=N/Nc2cccc([N+](=O)[O-])c2)cc1,59.3*,-17.7,62.0*,14.9,60.0*
O=[N+]([O-])c1ccc(O)c(/C=N/Nc2ncnc3c2cnn3-c2ccccc2)c1,6.7,-8.9,6.8,46.6*,39.6
O=C(Nc1nncs1)C1COc2ccccc2O1 (configuration not stated),-10.2,nt,nt,-10.6,-3.1
C/C=C/c1ccccc1[C@H]1[C@H](C#N)N(C(C)=O)[C@H]1CO,nt,2.7,4.8,nt,nt
CCCN1C(=O)/C(=C/c2cc(C)n(C)c2C)SC1=Nc1ccc(OC)cc1,-3.2,-28.5,nt,12.9,-25.9
CCN(CC)C1CCCCC1NS(=O)(=O)c1ccc(Cl)cc1 (configuration not stated),-12.3,4.5,-0.4,52.4*,7.0
CCOC(=O)c1sc(N(Cc2ccccc2)C(=O)COC(=O)c2ccccc2O)nc1C,-30.3,nt,-7.9,8.6,-24.9
Cc1ccc(S(=O)(=O)N2CCCCC2)cc1NC(=O)Cn1ncc(Cl)c(Cl)c1=O,80.4*,53.6*,75.0*,-31.2,100.5*
Cc1ccc(Nc2nc(-c3c(C)nc4ncccn34)cs2)cc1,1.5,nt,nt,8.9,10.8
C[C@@H]1CN([C@H](C)CO)C(=O)Cc2cc(NS(=O)(=O)c3ccc(Cl)cc3)ccc2O[C@@H]1CN(C)C(=O)Nc1ccccc1,nt,0.5,13.7,nt,nt
COc1ccc(C(=O)Nc2nc3ccccc3s2)c(OC)c1,85.2*,102.9*,91.3*,85.2*,105.1*
COCC(=O)N1[C@H](C#N)[C@H](c2ccccc2-c2cccc(OC)c2)[C@@H]1CO,nt,1.7,8.4,nt,nt
SMILES,TROY NFkB inh,LGR2 antag,EWS-Fli block,LMP1 NFkB inh,TWEAK-Fn14 inh
C#CC(=O)N(c1cc(OC)ccc1OC)C(C(=O)NC1CCCC1)c1cccs1 (configuration not stated),12.7,nt,nt,73.1*,46.6
COC(=O)[C@H]1[C@H](CO)[C@H]2Cn3c(ccc(-c4ccccc4F)c3=O)[C@H]2N1CC1CCOCC1,nt,-3.2,-0.1,nt,nt
CCCN1[C@H](C(=O)NCCCN2CCOCC2)[C@@H](CO)[C@@H]2Cn3c(ccc(-c4cccnc4)c3=O)[C@@H]21,nt,6.3,-5.8,nt,nt
C[C@@H]1CCCCO[C@H](CN(C)C(=O)Nc2ccc(F)cc2)[C@@H](C)CN([C@@H](C)CO)C(=O)c2cc(NS(=O)(=O)c3cn(C)cn3)ccc2O1,nt,9.4,-7.7,nt,nt
COc1ccc(CCNC(=O)c2cc3c(=O)n4ccccc4nc3n(CCCN3CCOCC3)c2=N)cc1,-10.7,-3.9,14.2,-11.6,-3.0
Cc1ccc(-c2csc(=Nc3cccnc3)n2CCCn2ccnc2)cc1C,50.6*,nt,-3.9,46.8*,84.4*
CCN(CC)c1ccc(/C=c2\sc3nc4ccccc4n3c2=O)c(O)c1,53.7*,-2.5,-14.6,1.7,67.2*
CC(C)[C@H](NS(=O)(=O)c1ccccc1)C(=O)OCC(=O)N1N=C(c2ccc(Cl)cc2)CC1c1ccco1 (some centres not stated),39.5,-5.8,-4.4,11.2,55.6*
COC(=O)Cc1ccc2sc(-c3ccccc3)nc2c1,12.0,48.1,nt,-10.7,55.9*
COc1ccc(N2CCN(CCNC(=O)c3ccc4nc5ccccc5c(=O)n4c3)CC2)cc1,13.3,4.8,1.5,31.7,37.4
COc1ccc(-c2cn(CC[C@@H]3CC[C@@H](NC(=O)NC(C)C)[C@@H](CO)O3)nn2)cc1,nt,4.8,-2.6,nt,nt
C[C@@H]1CN([C@H](C)CO)C(=O)Cc2cc(NC(=O)Cc3cn(C)c4ccccc34)ccc2O[C@@H]1CN(C)S(=O)(=O)c1cccs1,nt,-2.9,1.3,nt,nt
CN1CCN(C(=O)C[C@@H]2C=C[C@@H](NC(=O)c3ccc4c(c3)OCO4)[C@@H](CO)O2)CC1,nt,15.7,7.6,nt,nt
Nc1ccc(CCNc2ncnc3c2ncn3[C@@H]2O[C@H](CO)[C@@H](O)[C@H]2O)cc1,-2.9,4.3,2.6,83.7*,1.1
Cc1cc(CNC(=O)COc2cc(F)ccc2[N+](=O)[O-])c2ccccc2n1,7.0,-10.4,6.9,7.1,76.7*
CC(C)Nc1ncnc2c1cnn2-c1ccc(Cl)cc1,63.5*,?,18.2,-5.0,73.8*
CC(=O)c1sc(NC(=O)C2COc3ccccc3O2)nc1C (configuration not stated),56.2*,nt,46.1,48.6*,87.4*
CN(C)/C=N/C(=S)Nc1ccccc1F,nt,nt,nt,-5.1,73.7*
O=C1CC(NC23CC4CC(CC(C4)C2)C3)C(=O)N1c1ccc2c(c1)OCO2 (configuration not stated),55.7*,-7.6,nt,-3.8,32.9
Cc1cccc(-n2c3nc(=O)[nH]c(=O)c-3cc3cc([N+](=O)[O-])ccc32)c1,12.7,nt,16.6,14.4,-37.0
Cc1cccc(Oc2sc(C(=O)c3ccccc3)c(N)c2C#N)c1C,-72.0,nt,nt,-10.4,28.9
CS(=O)(=O)c1ccc(CNC(=O)C2(C(F)(F)F)CC(CCCO)CCCO2)cc1 (configuration not stated),nt,0.0,58.6*,nt,nt
O=C(Nc1cccc(O)c1)c1noc2c1CCc1ccccc1-2,45.8,nt,nt,0.8,71.8*
O=C1CSC(c2ccc(F)cc2)N1c1nc2ccccc2s1 (configuration not stated),-20.2,-6.0,nt,61.9*,-16.7
CC(C)NC(=O)N(C)C[C@@H]1Oc2ncc(C#Cc3cccc(F)c3)cc2C(=O)N([C@H](C)CO)C[C@@H]1C,nt,-3.1,-14.2,nt,nt
CCOc1cc(-c2sc(Nc3ccccc3)n[n+]2C)ccc1OC,-1.1,-18.8,-1.6,80.7*,-5.2

# From PubChem BioAssay
